In PubChem BioAssay (NCATS):
Inconclusive results are not listed. Active and inactive are the calls of the source. Unless noted, calls come from the whole dose curve; as a rule, active = well fitted curve in either direction with a large enough effect (not every such curve was filed as active); inconclusive = small, poorly fitted or top-dose-only effect, or another doubt; inactive = flat fitted curve, though single readings scatter.

Columns and labels:
[1] = AP1 Signaling Pathway (AID 357); details: ME-180 AP-1-bla reporter, EGF-induced, beta-lactamase ratio, 5 h; at 7.69 µM (top of the series) unless noted;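 note: ME-180 reporter cells stimulated with EGF at its EC50 level; % is set by controls: 0 for no effect and ±100 for the full control effect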
Method in brief: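 Titration-series screen for positive or negative modulators of EC50 EGF-induced signaling in ME-180 cells carrying an AP-1-driven beta-lactamase reporter. After 5 hours at 37 degrees Celsius, CCF4 460nm/530nm emission ratio gave %Activity; AC50 values derived.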

[2] = target: Cytochrome P450 1A2 (Homo sapiens) (UniProt P05177); test: p450-cyp1a2 (AID 410; calls by dose curve; note: potency is the fitted concentration of half-maximal effect;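 for activity change, negative = inhibition: -100% = full effect of reference inhibitor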)
Method in brief: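 20nM CYP1A2 with 100uM Luciferin-ME (at Km) in 100mM KPO4; compound preincubated 10 min, NADPH regeneration added, 60 min at room temperature. Luciferin quantified by luminescence after detection reagent; normalized to 57 uM furafylline.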

[3] = Stat Signaling Pathway (AID 446); details: ME-180 SIE beta-lactamase reporter, IL-6 stimulated, 5 h; at 7.69 µM (top of the series) unless noted;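 note: ME-180 cervical cancer cells given 40 pM IL-6 alongside compound; SIE-controlled beta-lactamase reporter measured as 460/530 nm FRET emission ratio; % is set by controls: 0 for no effect and ±100 for the full control effect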
Method in brief: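 ME-180 cells carrying a SIE-driven beta-lactamase reporter are stimulated with 40 pM IL-6 for 5 h at 37C in the presence of compound. The 460/530 nm FRET substrate ratio is read after 2.5 h at RT. Data are normalised to 300 pM IL-6 and to 125 nM JAK inhibitor controls.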

[4] = target: Glucocorticoid receptor (Homo sapiens) (UniProt P04150); test: GR-GFP Redistribution (AID 450;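 active = compounds whose dose series gives a full or clear partial fitted curve of increased nuclear translocation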; note: potency is the fitted concentration of half-maximal effect); details: U2OS GR-GFP nuclear translocation, laser cytometry, 2 h
[5] = target: Glucocorticoid receptor (Homo sapiens) (UniProt P04150); test: GR-EFC Redistribution (AID 451; calls by dose curve; note: potency is the fitted concentration of half-maximal effect); details: CHO-K1 GR-EFC translocation, beta-gal luminescence, 2 h
Method in brief: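 Translocation of GR-ED fusion to nuclear EA restores b-gal, read by luminescence after 1 h room-temperature detection. Engineered CHO-K1 biosensor cells, 1,000/well, exposed 2 h at 37 C to titrations up to 46 uM final.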

[6] = target: Mitogen-activated protein kinase 10 (Mus musculus) (UniProt Q61831); test: JNK3 AlphaScreen Assay (AID 530);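 note: kinase came from lysate of stimulated human HepG2 cells; signal reports phosphorylation of biotinylated GST-cJun 1-79 at Ser73 with 10 µM ATP; % is set by controls: 0 for no effect and ±100 for the full control effect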
Method in brief: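 Compound titrations were preincubated 15 minutes at room temperature with substrate, antibody and pre-activated JNK3-containing HepG2 lysate. Reactions were started with 10 uM ATP and stopped with EDTA-containing bead buffer for AlphaScreen detection.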

[7] = target: 3',5'-cyclic-AMP phosphodiesterase 4B (Homo sapiens) (UniProt Q07343); test: qHTS Assay for Inhibitors of PDE-IV (AID 607; active = well fitted activation curve with a large enough effect in the main read-out, with a control signal flat, not every such curve was filed as active; note: % of control where 0% means no effect)
Method in brief: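 HEK293 ACTOne cells with CNG channel (1000/well), endogenous PDE4; membrane potential dye, compounds up to 22.9 uM final. Fluorescence Ex 535/Em 590; RO 20-1724 (100 uM final) as reference.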

[8] = target: Cytochrome P450 3A4 (Homo sapiens) (UniProt P08684); test: qHTS Assay for Activators of Cytochrome P450 3A4 (AID 885; active = well fitted curve in the direction sought with a large enough effect; an effect the other way counts as inactive or inconclusive; note: nearly all actives have a fitted effect of over 65% in size)
Method in brief: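 Human CYP3A4 (20 nM) with Luciferin-PPXE at 25 uM (its KM) in 200 mM KPO4; 10 min compound preincubation, then NADPH regeneration and 60 min reaction at RT. Luciferin read by luminescence; normalized to 57 uM ketoconazole full inhibition.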

[9] = qHTS Assay for Lipid Storage Modulators (AID 1519; calls by dose curve); details: Drosophila S3 cells, BODIPY lipid droplet/cell ratio, laser cytometry, cells loaded with oleic acid; for activity change, negative = inhibition: at 57.5 µM (top of the series)
Method in brief: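 Cells seeded at 5,000 per well were treated with compounds over a concentration series and loaded with oleic acid (400 uM, as added). Lipid droplet fluorescence (488 nm excitation, 500-530 nm channel) was read by laser-scanning cytometry and normalized to 20 uM Triacsin C.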

[10] = target: Ubiquitin carboxyl-terminal hydrolase 1 (Homo sapiens) (UniProt O94782); test: Inhibitors of USP1/UAF1: Pilot qHTS (AID 504865; active = well fitted curve in the direction sought with a large enough effect; an effect the other way counts as inactive or inconclusive;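 note: rhodamine fluorescence freed from ubiquitin-rhodamine substrate followed over time; top concentration of the series differs between compounds; % is set by controls: 0 for no effect and ±100 for the full control effect; nearly all actives have a fitted effect of over 35% in size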)
Method in brief: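 USP1/UAF1 complex at 1 nM preincubated 15 min at room temperature with compound, then Ub-Rho substrate added at 150 nM final. Fluorescence (480/540 nm) read kinetically in 50 mM HEPES pH 7.8, 0.5 mM EDTA, 1 mM TCEP, 0.1 mg/ml BSA, 0.01% Tween-20.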

[11] = Primary qHTS for small molecule stabilizers of the endoplasmic reticulum resident proteome: Secreted ER Calcium Modulated Protein (SERCaMP) assay (AID 1508630; active = well fitted curve in the direction sought with a large enough effect; an effect the other way counts as inactive or inconclusive; note: % is set by controls: 0 for no effect and ±100 for the full control effect)
Method in brief: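 GLuc-SERCaMP-expressing SH-SY5Y cells, pretreated 16 h with compound, are challenged with thapsigargin to empty ER calcium stores; after 4 h, coelenterazine is added directly to the medium and luminescence is imaged.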

[12] = NFAT Signaling Pathway (AID 444); details: Jurkat NFAT-bla M1, carbachol, beta-lactamase ratio, 5 h; at 7.69 µM (top of the series) unless noted
Method in brief: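 Read-out: CCF4 FRET ratio (460 nm/530 nm) after 1 h RT dye loading, used for %activity and AC50 from titration series. Cells: Jurkat NFAT-β-lactamase/M1 line, treated with compound plus 1 uM carbachol for 5 h, 37 °C.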

[13] = target: Cytochrome P450 3A4 (Homo sapiens) (UniProt P08684); test: qHTS Assay for Inhibitors and Substrates of Cytochrome P450 3A4 (AID 884; active = well fitted curve in the direction sought with a large enough effect; an effect the other way counts as inactive or inconclusive; note: nearly all actives have a fitted effect of over 50% in size; note: potency is the fitted concentration of half-maximal effect)
Method in brief: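 20 nM human CYP3A4 with 25 uM Luciferin-PPXE (at KM) in 200 mM KPO4, preincubated 10 min with compound; NADPH regeneration started a 60 min RT reaction. Luciferin detected by luminescence, normalized to 57 uM ketoconazole as full inhibition.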

[14] = target: Lysosomal acid glucosylceramidase (Homo sapiens) (UniProt P04062); test: Glucocerebrosidase-p2 (AID 348; in the data active = potency below about 10 µM; note: potency is the fitted concentration of half-maximal effect); details: purified GBA, blue fluorogenic substrate, 40 min
Method in brief: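 Compounds titrated from 0.6 nM upwards against 0.2 nM enzyme in pH 5.9 citric acid/KH2PO4, taurocholate, tween-20; blue fluorogenic substrate 80 uM, 40 min room temperature, stopped and read Ex 365/Em 440 for AC50.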

[15] = measured here: cell count channel max response
[16] = measured here: lipid channel max response

Sequence of Glucocorticoid receptor (Homo sapiens) (P04150 whole entry, looked up, the tested form may be a part): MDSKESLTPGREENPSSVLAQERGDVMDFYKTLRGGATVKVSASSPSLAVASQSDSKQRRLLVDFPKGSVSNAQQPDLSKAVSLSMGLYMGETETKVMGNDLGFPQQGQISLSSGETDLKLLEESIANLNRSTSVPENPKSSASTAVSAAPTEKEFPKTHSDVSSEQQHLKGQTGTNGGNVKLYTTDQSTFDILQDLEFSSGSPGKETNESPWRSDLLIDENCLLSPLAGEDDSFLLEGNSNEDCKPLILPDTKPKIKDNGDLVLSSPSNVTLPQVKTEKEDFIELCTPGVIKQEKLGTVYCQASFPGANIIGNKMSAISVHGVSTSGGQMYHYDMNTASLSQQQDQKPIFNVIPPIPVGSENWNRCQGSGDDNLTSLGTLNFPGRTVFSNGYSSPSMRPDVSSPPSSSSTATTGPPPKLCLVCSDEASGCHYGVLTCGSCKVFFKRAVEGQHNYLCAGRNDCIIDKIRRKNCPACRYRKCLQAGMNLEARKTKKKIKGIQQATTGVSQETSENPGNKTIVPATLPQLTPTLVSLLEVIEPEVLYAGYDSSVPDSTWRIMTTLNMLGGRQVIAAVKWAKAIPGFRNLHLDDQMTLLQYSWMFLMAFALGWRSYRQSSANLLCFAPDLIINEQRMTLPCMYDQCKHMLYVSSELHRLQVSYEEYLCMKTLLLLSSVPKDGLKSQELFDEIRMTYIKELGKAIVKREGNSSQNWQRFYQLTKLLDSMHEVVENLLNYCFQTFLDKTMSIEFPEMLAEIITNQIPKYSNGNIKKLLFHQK
Sequence of Cytochrome P450 3A4 (Homo sapiens) (P08684 whole entry, looked up): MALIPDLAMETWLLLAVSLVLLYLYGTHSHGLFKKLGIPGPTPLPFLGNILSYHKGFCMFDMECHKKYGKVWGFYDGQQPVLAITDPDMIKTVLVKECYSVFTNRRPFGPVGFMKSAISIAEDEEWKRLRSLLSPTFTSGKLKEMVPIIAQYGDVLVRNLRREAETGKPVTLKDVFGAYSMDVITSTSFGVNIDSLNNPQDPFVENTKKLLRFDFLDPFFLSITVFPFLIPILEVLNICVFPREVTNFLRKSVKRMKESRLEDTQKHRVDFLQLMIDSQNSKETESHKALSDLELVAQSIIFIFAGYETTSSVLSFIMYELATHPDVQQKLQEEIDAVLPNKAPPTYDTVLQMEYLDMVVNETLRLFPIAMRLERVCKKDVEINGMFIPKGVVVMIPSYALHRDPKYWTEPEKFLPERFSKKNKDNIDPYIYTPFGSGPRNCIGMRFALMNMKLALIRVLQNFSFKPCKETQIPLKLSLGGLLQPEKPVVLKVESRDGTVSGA
Sequence of Cytochrome P450 1A2 (Homo sapiens) (P05177 whole entry, looked up): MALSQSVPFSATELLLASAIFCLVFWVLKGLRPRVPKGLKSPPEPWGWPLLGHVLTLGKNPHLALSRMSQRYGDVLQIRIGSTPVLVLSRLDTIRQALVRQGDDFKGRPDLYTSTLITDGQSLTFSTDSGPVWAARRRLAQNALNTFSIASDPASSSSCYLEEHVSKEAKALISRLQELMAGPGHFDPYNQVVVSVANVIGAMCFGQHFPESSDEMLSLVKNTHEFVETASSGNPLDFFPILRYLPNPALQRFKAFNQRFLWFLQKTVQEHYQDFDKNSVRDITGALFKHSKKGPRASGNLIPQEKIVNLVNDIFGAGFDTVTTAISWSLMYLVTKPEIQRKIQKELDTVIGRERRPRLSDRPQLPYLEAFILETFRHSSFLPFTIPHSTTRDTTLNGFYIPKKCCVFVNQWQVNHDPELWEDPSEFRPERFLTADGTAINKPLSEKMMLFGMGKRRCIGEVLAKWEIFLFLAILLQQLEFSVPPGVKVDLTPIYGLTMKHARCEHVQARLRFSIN
Sequence of 3',5'-cyclic-AMP phosphodiesterase 4B (Homo sapiens) (Q07343 whole entry, looked up): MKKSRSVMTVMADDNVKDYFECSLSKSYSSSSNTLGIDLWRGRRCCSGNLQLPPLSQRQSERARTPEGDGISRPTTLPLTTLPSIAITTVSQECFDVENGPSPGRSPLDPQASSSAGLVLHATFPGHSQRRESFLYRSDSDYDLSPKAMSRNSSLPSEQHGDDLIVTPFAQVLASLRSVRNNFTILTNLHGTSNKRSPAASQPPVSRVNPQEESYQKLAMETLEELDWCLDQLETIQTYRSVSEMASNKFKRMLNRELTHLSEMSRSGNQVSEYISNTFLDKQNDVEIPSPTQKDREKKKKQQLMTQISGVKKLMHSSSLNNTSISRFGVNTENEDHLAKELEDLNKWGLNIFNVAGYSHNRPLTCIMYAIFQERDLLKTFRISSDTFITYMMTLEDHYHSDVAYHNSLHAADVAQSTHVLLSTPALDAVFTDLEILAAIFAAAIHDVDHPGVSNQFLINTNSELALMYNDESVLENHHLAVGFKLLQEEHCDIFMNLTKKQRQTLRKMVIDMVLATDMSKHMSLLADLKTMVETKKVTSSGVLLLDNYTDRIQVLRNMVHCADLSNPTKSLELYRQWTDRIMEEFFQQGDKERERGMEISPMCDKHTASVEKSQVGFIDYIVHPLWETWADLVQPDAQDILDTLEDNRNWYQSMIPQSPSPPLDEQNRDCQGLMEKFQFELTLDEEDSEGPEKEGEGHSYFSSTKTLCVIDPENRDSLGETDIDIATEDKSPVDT
Sequence of Ubiquitin carboxyl-terminal hydrolase 1 (Homo sapiens) (O94782 whole entry, looked up): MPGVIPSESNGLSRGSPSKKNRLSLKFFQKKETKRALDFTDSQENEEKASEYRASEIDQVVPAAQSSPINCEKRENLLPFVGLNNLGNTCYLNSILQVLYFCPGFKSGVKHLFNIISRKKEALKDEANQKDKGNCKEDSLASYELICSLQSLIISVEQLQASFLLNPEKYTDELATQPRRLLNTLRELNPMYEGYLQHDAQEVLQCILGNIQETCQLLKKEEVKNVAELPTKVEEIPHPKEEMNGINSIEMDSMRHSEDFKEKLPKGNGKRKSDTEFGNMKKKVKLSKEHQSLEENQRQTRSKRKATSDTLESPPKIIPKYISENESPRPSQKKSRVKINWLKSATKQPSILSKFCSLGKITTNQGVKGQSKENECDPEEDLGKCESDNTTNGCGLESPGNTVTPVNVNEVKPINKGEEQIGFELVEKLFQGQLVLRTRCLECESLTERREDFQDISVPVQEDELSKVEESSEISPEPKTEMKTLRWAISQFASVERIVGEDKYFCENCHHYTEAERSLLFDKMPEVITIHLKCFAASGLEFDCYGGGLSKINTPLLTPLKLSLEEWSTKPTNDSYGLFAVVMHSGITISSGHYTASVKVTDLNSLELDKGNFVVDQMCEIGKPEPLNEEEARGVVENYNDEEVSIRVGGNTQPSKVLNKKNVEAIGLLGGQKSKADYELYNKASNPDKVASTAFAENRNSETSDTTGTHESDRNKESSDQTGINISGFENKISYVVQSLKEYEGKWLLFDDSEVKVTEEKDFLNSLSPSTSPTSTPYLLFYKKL
Sequence of Lysosomal acid glucosylceramidase (Homo sapiens) (P04062 whole entry, looked up): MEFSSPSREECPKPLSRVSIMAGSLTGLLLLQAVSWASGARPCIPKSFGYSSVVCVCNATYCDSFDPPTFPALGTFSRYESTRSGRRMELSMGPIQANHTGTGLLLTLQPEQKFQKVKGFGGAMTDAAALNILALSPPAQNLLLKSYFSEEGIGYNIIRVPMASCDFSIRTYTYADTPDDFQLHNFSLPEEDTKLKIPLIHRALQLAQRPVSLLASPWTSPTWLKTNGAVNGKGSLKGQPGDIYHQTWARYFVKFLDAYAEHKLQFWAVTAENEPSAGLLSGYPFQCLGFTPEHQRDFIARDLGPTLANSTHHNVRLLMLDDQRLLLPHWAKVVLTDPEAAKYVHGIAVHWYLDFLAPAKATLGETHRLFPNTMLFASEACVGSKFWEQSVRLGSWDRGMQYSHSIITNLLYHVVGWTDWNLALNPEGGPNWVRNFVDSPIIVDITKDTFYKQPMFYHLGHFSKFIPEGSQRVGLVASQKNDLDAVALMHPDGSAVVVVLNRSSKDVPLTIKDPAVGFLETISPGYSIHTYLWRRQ

COc1ccc(CNc2cc(-c3ccccc3CN(C)C)ncn2)c(OC)c1
active: Potency [2] 15.8 µM
inactive: activity change, negative = inhibition [1] -0.546% | activity, negative = inhibition [3] 10.5% | Potency [4] > 46 µM | Potency [5] > 46 µM | Potency [6] | Potency [7] | Potency [8] | activity change, negative = inhibition [9] 3.53% | Potency [10] | outcome [11]
8.17%: max response [9, 15]
12.8%: max response [9, 16]

FC(F)(F)c1ccccc1-c1cncnc1Nc1ccccc1
10.3%: max response [9, 15]
active: Potency [2] 25.1 µM | Potency [13] 0.501 µM
16.8%: max response [9, 16]
inactive: activity change, negative = inhibition [1] -9.67% | activity change, negative = inhibition [12] 9.21% | activity, negative = inhibition [3] 7.53% | Potency [4] > 46 µM | Potency [5] > 46 µM | Potency [6] | Potency [8] | activity change, negative = inhibition [9] 4.42% | Potency [10] | outcome [11]

Cc1noc(C)c1C(=O)N1CCC2(CC1)CN(c1ccccn1)C2
6.89%: max response [9, 15]
inactive: activity change, negative = inhibition [1] 23.5% | activity, negative = inhibition [3] 3.57% | Potency [5] > 46 µM | Potency [6] | Potency [7] | activity change, negative = inhibition [9] 4.72% | outcome [11]
15.4%: max response [9, 16]

CC(=O)N1CCC[C@@]2(CCN(C(=O)Nc3cccc(C#N)c3)C2)C1
-0.637%: max response [9, 16]
-7.31%: max response [9, 15]
inactive: activity change, negative = inhibition [1] -7.34% | activity change, negative = inhibition [12] 23.9% | activity, negative = inhibition [3] 7.98% | Potency [5] > 46 µM | Potency [6] | Potency [7] | activity change, negative = inhibition [9] 2.15% | outcome [11]

O=C(c1ccncc1)N1CCC2(CC1)CCN(c1ccncc1)CC2
inactive: activity change, negative = inhibition [1] -16.4% | activity, negative = inhibition [3] 5.08% | Potency [5] > 46 µM | Potency [6] | Potency [7] | activity change, negative = inhibition [9] 1.78% | outcome [11]
-11.6%: max response [9, 15]
-7.91%: max response [9, 16]

O=C(c1ccncc1)N1CCC2(CCN(Cc3nccs3)CC2)CC1
5.04%: max response [9, 16]
inactive: activity change, negative = inhibition [1] 6.32% | Potency [2] | activity, negative = inhibition [3] 4.96% | Potency [5] > 46 µM | Potency [7] | activity change, negative = inhibition [9] -1.51% | outcome [11]
5.19%: max response [9, 15]

O=C(c1cccc(F)c1)N1CCC2(CC1)CCN(c1ccncc1)CC2
-17.2%: max response [9, 15]
-16.4%: max response [9, 16]
inactive: Potency [14] > 11.4 µM | activity, negative = inhibition [3] 24% | Potency [5] > 46 µM | Potency [6] | Potency [13] | activity change, negative = inhibition [9] -0.521% | outcome [11]

CC(=O)NCCNc1nc(-c2ccc(N(C)C)cc2)nc2ccccc12
active: Potency [2] 3.16 µM
24.4%: max response [9, 16]
13%: max response [9, 15]
inactive: activity change, negative = inhibition [1] 7.41% | activity change, negative = inhibition [12] -28.2% | Potency [4] > 46 µM | Potency [5] > 46 µM | Potency [6] | Potency [7] | Potency [8] | activity change, negative = inhibition [9] 9.02% | Potency [10] | outcome [11]

O=C(c1cc(C(F)(F)F)cc(C(F)(F)F)c1)N1CCC2(CC1)CN(c1ccncc1)C2
-2.54%: max response [9, 15]
0.518%: max response [9, 16]
inactive: activity change, negative = inhibition [1] 13% | Potency [2] | activity, negative = inhibition [3] 3.13% | Potency [5] > 46 µM | activity change, negative = inhibition [9] 2.27% | outcome [11]

O=C(c1ccncc1)N1CCC2(CC1)CCN(c1ccc(-c3ccccc3)cc1)CC2
-2.77%: max response [9, 15]
inactive: activity change, negative = inhibition [1] -18.3% | activity change, negative = inhibition [12] 14.4% | activity, negative = inhibition [3] -9.73% | Potency [5] > 46 µM | Potency [6] | Potency [7] | activity change, negative = inhibition [9] 0.379% | outcome [11]
2.35%: max response [9, 16]

Cc1nc2cnc(N3CCNCC3)nc2n(CCC#N)c1=O
11.9%: max response [9, 15]
19.3%: max response [9, 16]
inactive: activity change, negative = inhibition [1] -1.38% | activity change, negative = inhibition [12] -8.3% | activity, negative = inhibition [3] -12.7% | Potency [4] > 9.22 µM | Potency [5] > 46 µM | Potency [6] | Potency [7] | activity change, negative = inhibition [9] 4.65% | outcome [11]

COc1ccc2[nH]cc(CCNc3ccnc(-c4cccc(NS(C)(=O)=O)c4)n3)c2c1
inactive: activity change, negative = inhibition [1] -8.22% | activity, negative = inhibition [3] -27.4% | Potency [4] > 46 µM | Potency [5] > 46 µM | Potency [6] | Potency [7] | Potency [8] | activity change, negative = inhibition [9] 8.87% | Potency [10] | outcome [11]
-1.88%: max response [9, 15]
active: Potency [2] 1.58 µM
5.22%: max response [9, 16]

CN(C)c1ccc(-c2nc(N(C)C)c3ccccc3n2)cc1
2.51%: max response [9, 15]
active: Potency [2] 0.251 µM
inactive: activity change, negative = inhibition [1] 3.53% | activity change, negative = inhibition [12] -21.8% | Potency [4] > 46 µM | Potency [5] > 46 µM | Potency [6] | Potency [7] | Potency [8] | activity change, negative = inhibition [9] -3.41% | Potency [10] | outcome [11]
-1.1%: max response [9, 16]

Cc1noc(C)c1-c1nc(N2CCOCC2)c2ccccc2n1
6.88%: max response [9, 15]
9.54%: max response [9, 16]
active: Potency [2] 0.316 µM | Potency [13] 6.31 µM
inactive: activity change, negative = inhibition [1] -9.5% | activity change, negative = inhibition [12] 16.1% | activity, negative = inhibition [3] 19.8% | Potency [4] > 46 µM | Potency [5] > 46 µM | Potency [6] | Potency [7] | Potency [8] | activity change, negative = inhibition [9] 2.85% | outcome [11]

Cn1cccc1C(=O)N1CCC2(CCCN(c3ccncc3)C2)CC1
inactive: activity change, negative = inhibition [1] 11.9% | activity, negative = inhibition [3] 0.921% | Potency [5] > 46 µM | Potency [6] | Potency [7] | activity change, negative = inhibition [9] 5.74% | outcome [11]
18.3%: max response [9, 16]
8.08%: max response [9, 15]

Cc1cnc(CNc2ncnc3ccc(-c4ccccc4CN(C)C)cc23)cn1
15.6%: max response [9, 16]
inactive: activity change, negative = inhibition [1] 16.4% | Potency [2] | activity change, negative = inhibition [12] -29.4% | activity, negative = inhibition [3] 11.7% | Potency [4] > 46 µM | Potency [5] > 46 µM | Potency [7] | activity change, negative = inhibition [9] 9.03% | Potency [10] | outcome [11]
5.18%: max response [9, 15]
